Data from PubChem BioAssay.
The source made the active and inactive calls.

What was measured:
[1] = small molecules captured by biotinylated probe aFSTL3 – biochemical, small-molecule microarray, fluorescence 635/667, stem cell growth factor project, primary screen (AID 1064); settings: higher = more signal;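 note: measures binding of the biotinylated anti-FSTL3 antibody to printed compounds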
[2] = binders from COS7 lysate, DM2A8 probe, primary screen, torsin A project, cell lysate, small-molecule microarray, fluorescence 635/667 (AID 1065); settings: higher = more signal, COS7 lysate expressing mutant human TOR1A
[3] = small molecules captured by biotinylated probe aFGF2 – biochemical, small-molecule microarray, fluorescence 635/667, stem cell growth factor project, primary screen (AID 1067); settings: higher = more signal;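 note: measures binding of biotinylated aFGF2 protein to printed compounds on slides; z-score merges feature fluorescence and signal-to-noise across triplicate slides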
[4] = small molecules captured by biotinylated probe aFGF10 – biochemical, small-molecule microarray, fluorescence 635/667, stem cell growth factor project, primary screen (AID 1071); settings: higher = more signal;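 note: score merges 667 nm spot intensity and signal to noise from triplicate slides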
[5] = target: Neurogenic locus notch homolog protein 2 (Homo sapiens) (UniProt Q04721); assay: small molecules binding Notch2 protein – biochemical, small-molecule microarray, 635 nm fluorescence, stem cell growth factors, primary screen (AID 1073); settings: higher = more signal
[6] = target: Pro-neuregulin-1, membrane-bound isoform (Homo sapiens) (UniProt Q02297); assay: small molecules binding neuregulin-1 protein – biochemical, small-molecule microarray, fluorescence 635/667, psychiatric disease protein project, primary screen (AID 1075); settings: NRG1 binding, 635 nm fluorescence, higher = more signal;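 note: score combines 667 nm spot fluorescence with signal to noise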
[7] = test system: Neuregulin-1 EGF-like domain; assay: small molecules binding NRG1 EGF domain – biochemical, small-molecule microarray, 635 nm fluorescence, primary screen (AID 1081); settings: higher = more signal;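 note: binding of the protein to compounds printed on small-molecule microarray slides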
[8] = FRG1 expression reporter modulators in myotubes – cell-based, C2C12 myotubes, firefly/Renilla luciferase, luminescence, FRG1 inhibition for FSHD, primary screen (AID 1084); settings: FRG1 promoter luciferase, higher = more signal, called active from +8 up or from −8 down
[9] = small molecules captured by biotinylated probe aFST – biochemical, small-molecule microarray, fluorescence 635/667, stem cell growth factor project, primary screen (AID 1086); settings: higher = more signal;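 note: score merges 667 nm fluorescence with signal-to-noise of each printed compound spot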
[10] = binders of probe aHhip on microarray, primary screen, stem cell growth factor project, biochemical, small-molecule microarray, fluorescence 635/667 (AID 1087); settings: higher = more signal;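 note: score merges spot fluorescence at 667nm with spot signal to noise ratio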

Sequence of Neurogenic locus notch homolog protein 2 (Homo sapiens) (Q04721 whole entry, looked up, canonical isoform): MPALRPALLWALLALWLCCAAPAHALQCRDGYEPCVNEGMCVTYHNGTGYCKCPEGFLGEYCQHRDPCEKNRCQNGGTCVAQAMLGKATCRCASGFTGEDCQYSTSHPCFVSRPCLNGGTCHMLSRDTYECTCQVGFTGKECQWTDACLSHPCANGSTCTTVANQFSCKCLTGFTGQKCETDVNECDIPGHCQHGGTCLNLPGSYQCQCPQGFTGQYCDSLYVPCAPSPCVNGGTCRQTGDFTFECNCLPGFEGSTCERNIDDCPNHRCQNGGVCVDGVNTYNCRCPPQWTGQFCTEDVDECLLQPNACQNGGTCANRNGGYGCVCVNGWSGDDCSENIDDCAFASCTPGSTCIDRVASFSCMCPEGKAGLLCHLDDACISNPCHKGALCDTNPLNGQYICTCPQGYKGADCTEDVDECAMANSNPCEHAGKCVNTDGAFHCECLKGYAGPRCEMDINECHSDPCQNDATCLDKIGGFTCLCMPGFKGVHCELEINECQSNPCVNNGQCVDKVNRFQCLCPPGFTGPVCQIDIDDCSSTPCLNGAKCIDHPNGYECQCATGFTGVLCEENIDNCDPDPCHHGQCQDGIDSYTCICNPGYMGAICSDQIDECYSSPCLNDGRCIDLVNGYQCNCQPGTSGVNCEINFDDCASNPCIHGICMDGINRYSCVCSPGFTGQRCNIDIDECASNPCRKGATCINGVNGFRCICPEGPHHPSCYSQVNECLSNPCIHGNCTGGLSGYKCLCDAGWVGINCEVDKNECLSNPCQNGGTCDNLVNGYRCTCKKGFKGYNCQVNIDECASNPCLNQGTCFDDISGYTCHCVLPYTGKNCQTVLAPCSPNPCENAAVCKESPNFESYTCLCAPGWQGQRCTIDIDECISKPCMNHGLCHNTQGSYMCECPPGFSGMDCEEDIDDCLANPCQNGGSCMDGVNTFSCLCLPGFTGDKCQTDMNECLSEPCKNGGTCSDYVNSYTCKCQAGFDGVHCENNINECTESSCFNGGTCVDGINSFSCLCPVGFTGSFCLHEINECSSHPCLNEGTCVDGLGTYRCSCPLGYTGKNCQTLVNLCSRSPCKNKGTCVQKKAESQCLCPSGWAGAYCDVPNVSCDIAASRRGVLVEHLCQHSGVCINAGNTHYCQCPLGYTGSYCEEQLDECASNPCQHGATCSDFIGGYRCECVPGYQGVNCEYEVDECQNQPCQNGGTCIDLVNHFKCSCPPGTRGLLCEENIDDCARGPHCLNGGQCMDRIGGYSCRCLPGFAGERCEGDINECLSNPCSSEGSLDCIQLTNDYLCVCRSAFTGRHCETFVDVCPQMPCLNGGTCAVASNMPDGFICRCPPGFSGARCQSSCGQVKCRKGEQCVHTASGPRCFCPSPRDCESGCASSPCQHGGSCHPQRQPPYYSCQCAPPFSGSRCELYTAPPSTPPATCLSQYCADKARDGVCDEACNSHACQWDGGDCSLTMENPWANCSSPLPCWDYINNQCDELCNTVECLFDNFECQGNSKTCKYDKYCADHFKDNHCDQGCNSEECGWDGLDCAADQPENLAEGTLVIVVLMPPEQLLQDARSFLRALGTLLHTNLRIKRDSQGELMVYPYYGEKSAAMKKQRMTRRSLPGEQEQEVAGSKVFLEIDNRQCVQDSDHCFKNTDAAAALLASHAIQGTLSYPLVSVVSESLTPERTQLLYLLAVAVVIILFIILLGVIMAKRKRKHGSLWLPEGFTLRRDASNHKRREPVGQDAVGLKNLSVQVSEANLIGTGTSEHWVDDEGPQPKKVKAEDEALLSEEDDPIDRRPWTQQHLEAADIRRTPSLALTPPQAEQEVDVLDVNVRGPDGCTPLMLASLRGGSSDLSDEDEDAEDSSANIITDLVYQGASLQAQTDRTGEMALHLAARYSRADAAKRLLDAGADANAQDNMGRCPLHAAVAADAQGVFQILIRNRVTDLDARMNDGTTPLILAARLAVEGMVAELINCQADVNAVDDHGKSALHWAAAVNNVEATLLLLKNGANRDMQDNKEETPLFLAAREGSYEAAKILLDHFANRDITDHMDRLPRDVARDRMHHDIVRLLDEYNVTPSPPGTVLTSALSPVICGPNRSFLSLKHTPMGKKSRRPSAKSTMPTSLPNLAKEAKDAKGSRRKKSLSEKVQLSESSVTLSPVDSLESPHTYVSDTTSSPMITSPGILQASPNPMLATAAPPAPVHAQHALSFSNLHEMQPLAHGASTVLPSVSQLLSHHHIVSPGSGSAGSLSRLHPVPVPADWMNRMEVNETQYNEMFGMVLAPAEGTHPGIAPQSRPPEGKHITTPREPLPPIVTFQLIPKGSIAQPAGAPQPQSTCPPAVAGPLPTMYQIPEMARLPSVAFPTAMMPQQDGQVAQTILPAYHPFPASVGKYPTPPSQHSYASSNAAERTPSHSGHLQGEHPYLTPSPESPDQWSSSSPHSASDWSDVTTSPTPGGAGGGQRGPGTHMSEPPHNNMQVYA
Sequence of Pro-neuregulin-1, membrane-bound isoform (Homo sapiens) (Q02297 whole entry, looked up, the tested form may be a part, canonical isoform): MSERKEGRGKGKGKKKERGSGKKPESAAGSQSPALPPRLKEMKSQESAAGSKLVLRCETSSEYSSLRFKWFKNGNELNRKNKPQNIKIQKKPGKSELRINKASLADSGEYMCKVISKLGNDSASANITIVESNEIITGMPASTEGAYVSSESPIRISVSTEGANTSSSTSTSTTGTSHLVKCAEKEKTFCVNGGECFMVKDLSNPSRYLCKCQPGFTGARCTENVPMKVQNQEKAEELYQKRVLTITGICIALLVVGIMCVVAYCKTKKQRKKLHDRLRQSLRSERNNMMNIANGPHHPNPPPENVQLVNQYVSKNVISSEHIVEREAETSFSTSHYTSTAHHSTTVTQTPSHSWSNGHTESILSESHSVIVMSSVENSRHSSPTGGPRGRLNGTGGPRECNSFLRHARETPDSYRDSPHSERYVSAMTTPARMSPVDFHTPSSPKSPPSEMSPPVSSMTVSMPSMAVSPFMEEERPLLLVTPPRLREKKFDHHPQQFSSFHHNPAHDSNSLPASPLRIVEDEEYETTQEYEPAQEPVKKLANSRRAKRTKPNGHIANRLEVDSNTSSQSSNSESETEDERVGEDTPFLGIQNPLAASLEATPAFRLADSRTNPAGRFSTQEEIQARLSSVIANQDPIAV

| Compound | composite z-score [1] | composite z-score [2] | composite z-score [3] | composite z-score [4] | composite z-score [5] | composite z-score [6] | composite z-score [7] | z-score [8] | composite z-score [9] | composite z-score [10] |
| --- | --- | --- | --- | --- | --- | --- | --- | --- | --- | --- |
| C=C(/C(=C/C[C@H](OC(=O)c1ccncc1)c1ccc(OCCO)cc1)c1cc(C(=O)OC)ccc1OC)C(C)C | -0.0836 | 0.362 | -0.134 | 0.607 | -0.478 | 0.892 | 0.781 | 6.19 (inactive) | 0.87 | -0.0994 |
| COC(=O)[C@@]1(Cc2ccc(OC)cc2)[C@H]2c3cc(C(=O)N(C)C)n(Cc4ccc(C(F)(F)F)nc4)c3C[C@H]2CN1C(=O)c1ccccc1 | 0.125 | 0.114 | 0.0343 | 0.459 | 1.53 | 1.34 | 1.01 | 0.515 (inactive) | 0.597 | -0.0237 |
| O=C1OCCC=C[C@H]2OC34C=CCN(Cn5nnc6ccccc65)C(=O)[C@H]3N(CCO)C(=O)[C@@H]4C12 (stereo not given in full) | -0.254 | -0.4 | -0.219 | -0.308 | -1.06 | 0.0802 | 1.13 | 0.684 (inactive) | -0.8 | -0.226 |
| CC(C)(C)OC(=O)CC[C@]1(C(N)=O)N=C(c2ccc(OCCCO)cc2)O[C@H]1c1ccccc1 | 1.05 | 1.16 | 0.0466 | 0.27 | 1.53 | 2.53 | 1.07 | -0.578 (inactive) | 0.994 | 0.294 |
| CC(c1ccccc1)C(O)C1C=CC2C(=O)N(c3ccccc3)C(=O)C2N1Nc1ccccc1 (stereo not given) | -0.245 | 0.2 | 0.0878 | 1.13 | 1.55 | 1.53 | 1.34 | -1.41 (inactive) | 1.38 | 0.179 |
| COc1ccc([C@H]2C[C@H]3C(Br)=C[C@@]2(CO)C(=O)[C@]32CO2)cc1 | -0.035 | -0.512 | -0.0563 | 0.0327 | 0.269 | -0.202 | -0.333 | 1.26 (inactive) | 0.0716 | -0.175 |
| COc1ccc(NC(=O)O[C@H]2[C@H](OC(=O)c3cc4ccccc4[nH]3)[C@@H](OC(=O)c3cc4ccccc4[nH]3)[C@@H](OC)O[C@@H]2CO)cc1 | -0.147 | 0.0444 | 0.0014 | 0.528 | 0.23 | 0.765 | 0.543 | 2.22 (inactive) | 0.0417 | 0.21 |
| C=CCNC(=O)[C@@H]1[C@H]2C(=O)O[C@H](c3ccccc3)[C@H](c3ccccc3)N2[C@H](c2ccc(OCCO)cc2)[C@@]12C(=O)N(C(=O)OCCOC)c1ccc(C#CCC(C(=O)OC)C(=O)OC)cc12 | -0.426 | 1.25 | 0.0408 | 1.05 | 1.1 | 1.48 | 1.12 | 1.26 (inactive) | 0.88 | 0.386 |
| O=C1NC(=O)C2C1C=CC(C(O)C1CC=CCC1)N2Nc1ccccn1 (stereo not given) | 0.0882 | 0.922 | 0.135 | 0.938 | 1.2 | -0.0625 | 1.11 | 0.845 (inactive) | 0.324 | -0.445 |
| COC(=O)C(CC#Cc1ccc2c(c1)[C@]1(C(=O)N2)[C@H](c2ccc(O)cc2)N2[C@H](c3ccccc3)[C@H](c3ccccc3)OC(=O)[C@H]2[C@@H]1C(=O)N1CCN(c2ncccn2)CC1)C(=O)OC | 0.136 | 0.215 | -0.0035 | 0.349 | 0.577 | 1.86 | 1.35 | -1.36 (inactive) | 0.599 | 0.351 |
| COc1ccc(CCNC(=O)[C@@]2(C)c3ccccc3C(=O)N(c3ccc(C)cn3)[C@H]2c2ccc(CO)cc2)cc1 | -0.561 | -0.997 | -0.171 | -0.516 | -0.859 | 0.884 | 1.34 | 1.07 (inactive) | -0.389 | -0.13 |
| Cc1ccc(S[C@]2(C(=O)O)CC(=O)N(Cc3ccccc3C(F)(F)F)[C@@H]2c2ccc(CO)cc2I)cc1 | -0.0699 | 0.979 | -0.1 | -0.0146 | -1.23 | 0.695 | 0.559 | 0.371 (inactive) | -0.387 | -0.334 |
| CC(C)NC(=O)[C@@H]1c2ccccc2C(=O)N(C(C)C)[C@H]1c1ccc(CO)cc1 | 0.473 | 0.0121 | -0.0064 | -0.057 | -0.78 | 0.853 | 1.47 | 0.229 (inactive) | -0.868 | -0.236 |
| NCCCCCCNC(=O)[C@H]1C[C@H]2C(=O)N[C@@H](Cc3ccccc3)C(=O)N2[C@H]1c1cccc(OCCO)c1 | 0.135 | 0.537 | 0.0227 | 0.534 | 0.427 | 1.7 | 0.922 | 1.7 (inactive) | 0.482 | -0.0346 |
| COCC(=C=CC[C@@H](O)c1ccc(OCCO)cc1)C[C@@H](O)c1ccccn1 | -0.212 | -0.116 | -0.0633 | 0.923 | 0.687 | 1 | 1.24 | 1.33 (inactive) | 0.423 | -0.236 |
| O=C1OCCC=C[C@H]2OC34C=CCN(CCN5CCOCC5)C(=O)[C@H]3N(CCCCCO)C(=O)[C@@H]4C12 (stereo not given in full) | -0.391 | 1.84 | -0.203 | 0.0681 | -0.419 | 1.06 | 1.42 | -0.521 (inactive) | -0.324 | -0.0994 |
| COC(=O)[C@@]1(Cc2ccc(OC)cc2)[C@H]2c3cc(C(=O)N4CCCC4)n(CCCNc4ncc(C(F)(F)F)cc4Cl)c3C[C@H]2CN1C(=O)c1ccccc1 | 0.965 | 0.103 | 0.578 | 0.583 | 1.7 | 1.71 | 0.709 | 2.95 (inactive) | 2.32 | 1.31 |
